This passage reports growth results from PubChem BioAssay (NCI).

This is part of a sample that, as a whole, favours compounds with a hit. Of some 83,000 tested, about 20% had one in any assay.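 A percent growth of 40 corresponds to 60% growth inhibition; 0 means no net growth; -100 means all cells died. Active threshold: below 10.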 Unmarked numbers belong to inactive results. Active and inactive are the calls of the source.

The test deals with CAKI-1 renal. The test is described as follows: NCI-60 one-dose screen, 48 h (100 = growth as untreated, 0 = no growth, -100 = all killed). The note with it: 10 µM unless noted. The method, then: Growth inhibition of the CAKI-1 human tumor cell line is measured as a screen for anti-cancer activity. Cells are grown in 96 well plates and exposed to the test compound for 48 hours. Compounds are tested at a single concentration, which is 10^-5 M for most compounds. The reported endpoint is percent growth (GI% or GIPRCNT), where numbers from 0 - 100% represent growth inhibition, and numbers from -100% - 0 represent cell death. For example, a value of 40 represents 60% growth inhibition. A value of 0 means no net growth occurred over the course of the experiment. A value of -40 indicates 40% of cells at the beginning of the experiment died by the end of the experiment. A value of -100 means all cells are dead at the end of the experiment.
NCI-60 Human Tumor Cell Lines Screen was performed using the standard one-dose NCI protocol, which is described in more detail at https://dtp.cancer.gov/discovery_development/nci-60/default.htm.
Compounds with GIPRCNT values below 10 were considered active. Activity score was based on GIPRCNT using the following formula: […]
Score is 0 for GIPRCNT values of 100 or above, 50 for GIPRCNT values of 0, and 100 for GIPRCNT values of -100.
Turning to `CNC(=O)c1cc(Oc2ccc3nc(NC(=O)Nc4ccc(CN5CCOCC5)c(C(F)(F)F)c4)sc3c2)ccn1`, the growth is 19.4%.
The value for `CCC(=O)OCc1cccc(OC)c1` was 73.6%.
The value for `COc1c2ccccc2c(OC)c2[nH]c(=O)ccc12` was 81%.
Next, `CCOC(=O)C(C#N)C1CCCCC1` (stereo not given): 75.5%; `CCCCCC(=O)Oc1ccc(/C(=C(\C)c2ccccc2)c2ccc(OCCN(CC)CC)cc2)cc1`: 99.7%; `COc1ccc(C(=O)/C=C/c2cc3ccccc3[nH]c2=O)cc1`: 42.8%.
As for `CCN(CC)CCC(=O)Nc1ccc(Cn2nnc3c2C(=O)c2nnn(Cc4ccc(NC(=O)CCN(CC)CC)cc4)c2C3=O)cc1`, the growth was 85.9%.
Next, `Cc1cc(Nc2nc(N3CCNCC3)nc3ccccc23)n[nH]1`: 20.1%; `Nc1ccc(Nc2nccc(-c3ccc4ccccc4c3)n2)cc1`: 32%; `CN(C)c1ccc(C2Nc3ccccc3-n3cccc32)cc1` (stereo not given): 83.3%.
Next, `COC(=O)[C@@H]1CC[C@]2(C)[C@H](CC[C@@H]3O[C@@]32C)[C@@]1(C)CC(=O)c1ccoc1`: 106%; `CCN1CCN(Cc2ccc(NC(=O)Nc3nc4ccc(Oc5ccnc(C(=O)NC)c5)cc4s3)cc2C(F)(F)F)CC1`: -44.2% (active); `Nc1nc(SCc2ccccc2)c2ncn(C3CCCC3)c2n1`: 102%.
Next, `Cc1ccc(S(=O)(=O)N(CCc2ccc(Cl)cc2)S(=O)(=O)c2ccc(C)cc2)cc1`: 72.8%.
For the compound `O=C1C=CC(=O)c2c1nc1n2CCCC1`, the growth was 95.7%.
The value for `CCC(C)[C@@H]1NC(=O)[C@@H]2CCCN2C(=O)[C@H](Cc2ccccc2)NC(=O)[C@@H]2CCCN2C(=O)[C@H](Cc2ccccc2)NC(=O)[C@@H]2CCCN2C(=O)[C@H](Cc2ccccc2)NC1=O` (stereo not given in full) was 94.1%.
Next, `CC(=O)N1CC(Nc2ccc(OC(F)(F)F)cc2)=CC1=O`: 30%; `CCNS(=O)(=O)c1ncnc2nc[nH]c12`: 94.9%.
As for `CC1=CC(=O)CC(C)(C)[C@@]1(O)/C=C/[C@@H](C)O`, the growth was 97.2%.
The value for `CCOC(=O)C(CC)n1c(=O)c2cc(OC)c(OC)cc2c2cnc3[nH]ccc3c21` (stereo not given) was 59%; that for `Nc1cc(-c2nc3sccn3c2-c2ccnc(NCCCNS(=O)(=O)c3ccc(F)cc3)n2)ccc1F` was 29.7%.
Consider `CCN(CC)CC(O)CNc1c2ccc([N+](=O)[O-])cc2nc2cc(OC)c(OC)cc12` (stereo not given), for which the growth was 16.3%.
Next, `CC(C)Oc1nc2c(c(=O)n(C)c(=O)n2C)n1C`: 100%; `CC/C=C\C[C@H](F)C/C=C1/C(=O)C=C[C@@H]1C/C=C\CCCC(=O)OC`: 9.44% (active).
Next, `O=C(COc1cccc(/C=C2/Oc3ccccc3C2=O)c1)Nc1nccs1`: 37%; `O=C(C[C@@H](C(=O)NCc1cccc(C(F)(F)F)c1)N1C(=O)[C@@H](N2C(=O)OC[C@@H]2c2ccccc2)[C@H]1/C=C/c1ccccc1)NC1CCN(Cc2ccccc2)CC1`: 85.2%; `Nc1ccc2c(c1)C(=O)NC2=O`: 99.6%.
The value for `CC1=C(NCCN2CCCC2)C(=O)c2c(OCc3ccc(C(F)(F)F)cc3)cccc2C1=O` was 59.9%; that for `Oc1ccc(Nc2nccc(-c3ccc4ccccc4c3)n2)cc1` was 27.2%; that for `COc1ccc(-c2cc(-c3cccnc3)nc3sc4c(=O)n(-c5ccc(C)cc5)cnc4c23)cc1OC` was 76.3%.
As to `O=C(COCc1c(-c2ccccc2)no[n+]1[O-])Nc1ccc(C(=O)/C=C/c2ccc3c(c2)OCO3)cc1`, the growth was 91.7%.
Next, `CCN(CC)Cc1cc(Nc2c3ccccc3nc3cc(Cl)ccc23)ccc1O`: -75% (active).
Next, `CC1=C(NCCN2CCCC2)C(=O)c2c(OCc3cccc(Cl)c3)cccc2C1=O`: 53.7%; `CCCCCCCCCC(=O)Oc1ccc(/C(=C(/C)Cc2cccc(OC)c2)c2ccc(OCCN(C)C)cc2)cc1`: 102%.
The value for `CCN(CC)CCC(=O)c1ccc(OC)c2ccccc12` was 88.7%.
Regarding `Cc1noc(C)c1-c1cc(O)cc(C(O)c2ccccc2)c1` (stereo not given), the growth was 23.8%.
The value for `COc1cc(C(=O)/C=C/c2c(C)n([O-])c3ccc(C)cc3[n+]2=O)cc(OC)c1OC` was 6.71% (active); that for `N#Cc1ccc(NC(=O)Nc2ccc(Cc3ccc(NC(=O)Nc4ccc(C#N)cc4)cc3)cc2)cc1` was 48.5%.
Next, `Cc1cc2c(cc1C)NC1=C(N2)OC(c2c3ccccc3cc3ccccc23)C1=O` (stereo not given): 42.5%; `O=C(/C=C\c1cccc([N+](=O)[O-])c1)c1ccccc1`: 84.4%.
